Measured values taken from PubChem BioAssay AID1460 (National Center for Advancing Translational Sciences (NCATS), 2008).
Screen size: about 270,000 compounds; about 5,800 (2.1%) were called active. Not shown: some 16% with an inconclusive outcome. Calls follow the shape of the dose curve; as a rule, active = well fitted inhibition curve with a large enough effect; inconclusive = small, poorly fitted or top-dose-only effect; inactive = flat fitted curve, though single readings scatter. Only a selection was taken, and actives are over-represented in it overall.

Each compound was assayed against Microtubule-associated protein tau (Homo sapiens) (UniProt P10636) (assay: qHTS for Inhibitors of Tau Fibril Formation, Thioflavin T Binding). Conditions: recombinant tau K18 P301L (four-repeat tau fragment), heparin-induced fibrillization, ThT fluorescence; series mostly up to 57.4 µM; activity, negative = inhibition: at the top concentration.
Microtubule-associated protein tau (Homo sapiens), sequence (P10636 561-689 P618L limits assumed): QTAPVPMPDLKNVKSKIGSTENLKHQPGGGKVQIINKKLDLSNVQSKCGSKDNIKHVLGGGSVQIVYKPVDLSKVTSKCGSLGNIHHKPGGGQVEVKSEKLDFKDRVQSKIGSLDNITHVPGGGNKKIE
In short: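 Aggregation was driven by heparin (20 uM final) acting on recombinant tau […] bearing P301L in 100 mM sodium acetate pH 7; fibrils were detected with Thioflavin T.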
% is scaled to controls: 0 for no effect and ±100 for the full control effect; potency is read from the fitted curve at half-maximal effect.
Also: nearly all actives have a fitted effect of over 55% in size.

Row | SMILES | activity, negative = inhibition | Potency
1 | Cc1ccc2[nH]c3c(=O)n(CC(=O)NC(C)C)ncc3c2c1 | -3.68% (inactive) | 
2 | O=[N+]([O-])c1ccc(N2CCN(S(=O)(=O)c3ccc4ccccc4c3)CC2)cc1NCc1ccco1 | -9.48% (inactive) | 
3 | COc1ccccc1OCCNc1cc(N2CCOCC2)ccc1[N+](=O)[O-] |  | 14.1 µM (active)
4 | CN(C)c1ccc(/C=C/C(=O)c2ccc(C(C)(C)C)cc2)cc1[N+](=O)[O-] | -1.69% (inactive) | 
5 | CCOC(=O)c1cccc(NC(=O)c2cc(S(=O)(=O)N3CCCC(C)C3)cn2C)c1 (stereo not drawn) | 3.72% (inactive) | 
6 | Cc1cc(NC(=O)CN2CCCC(C)C2)n(-c2nc3ccccc3s2)n1 (stereo not drawn) | -4.78% (inactive) | 
7 | COc1cc(/C=N\Nc2ccc([N+](=O)[O-])cn2)ccc1OCC(=O)O |  | 12.6 µM (active)
8 | CCOC(=O)c1ccccc1NS(=O)(=O)c1ccc(OC)cc1 | -8.17% (inactive) | 
9 | CCOC(=O)c1c(NC(=O)CCC(=O)NCc2ccco2)sc2c1CCCC2 | -11.9% (inactive) | 
10 | CCC(=O)Nc1cccc(-c2nc3cc(C)ccc3o2)c1 | -13.5% (inactive) | 
11 | O=C(Cc1ccccc1)Nc1sc2c(c1C(=O)Nc1ccc(Br)cc1)CCC2 | -1.03% (inactive) | 
12 | Cc1ccc(Nc2nnc(SCc3ccccc3)s2)cc1 | -9.63% (inactive) | 
13 | Cc1c2cnn(-c3ccccc3)c(=O)c2c(C)n1C(C)C(=O)Nc1ccc(Br)cc1F (stereo not drawn) | -2.01% (inactive) | 
14 | CC(=O)N1C(=O)/C(=C2\SC(=S)N(NC(=O)c3ccc(O)cc3)C2=O)c2ccccc21 |  | 25.1 µM (active)
15 | O=c1[nH]n(-c2ccc([N+](=O)[O-])cc2)c(=O)c2ccccc12 | -17.7% (inactive) | 
16 | COC(=O)c1ccc(NC(=O)c2cc(S(=O)(=O)N3CCC(C)CC3)cn2C)cc1 | 7.77% (inactive) | 
17 | CC(=O)N1c2ccccc2CC1C(=O)N1CCN(c2ccc(F)cc2)CC1 (stereo not drawn) | -7.29% (inactive) | 
18 | O=C(NC1(C(F)(F)F)N=C(c2ccccc2)N(C2CCCCC2)C1=O)c1ccccc1F (stereo not drawn) | -3.93% (inactive) | 
19 | COc1ccc(Cl)cc1S(=O)(=O)N1CCC(c2ccncc2)CC1 | -4.64% (inactive) | 
20 | Cc1ccc2sc(NNC(=O)c3ccc4c(c3)OCCO4)nc2c1C |  | 12.6 µM (active)
21 | O=C(CSc1nnc(-c2ccncc2)n1-c1ccccc1)Nc1ccc(Cl)c(Cl)c1 | 9.69% (inactive) | 
22 | CCc1ccccc1NC(=O)CSc1nnc(-c2ccccc2)c(-c2ccccc2)n1 | -10.8% (inactive) | 
23 | CCCS(=O)(=O)N1CCCC(C(=O)NCc2ccco2)C1 (stereo not drawn) | -1.85% (inactive) | 
24 | Cc1c(/C=N\NC(=O)c2cc3ccccc3o2)c2ccccc2n1C |  | 3.55 µM (active)
25 | CCOc1ccc(NC(=O)c2cc(S(=O)(=O)N3CCCC3)c[nH]2)cc1 | -8.62% (inactive) | 
26 | O=C(NCc1ccc(Cl)cc1)c1ccc2c(c1)nnn2C1CCCC1 | 1.79% (inactive) | 

Row | SMILES | activity, negative = inhibition | Potency
27 | Cc1nn(C)c(Oc2ccccc2)c1[N+](=O)[O-] | -8.94% (inactive) | 
28 | COc1cc2nc(SCc3ccc(F)cc3)n3nc(CCn4c(C)nc5ccccc54)nc3c2cc1OC | -12.9% (inactive) | 
29 | CCCCN1C(=O)/C(=C(/C#N)C(N)=O)c2ccccc21 |  | 20 µM (active)
30 | CCOc1ccc(-n2nc3ccc(NC(=O)c4ccc(OC)c(Cl)c4)cc3n2)cc1 | -17.4% (inactive) | 
31 | COc1ccccc1CNc1ccc(-c2nc(-c3ccccc3C)no2)cc1[N+](=O)[O-] | 13.3% (inactive) | 
32 | COc1ccc(CCNc2nc(-c3ccc(Cl)cc3)cc(C(F)(F)F)n2)cc1OC | -16.6% (inactive) | 
33 | O=C1CN(C(=O)Nc2ccccc2C(F)(F)F)C(c2ccccc2)c2c(sc3c2CCCC3)N1 (stereo not drawn) | -14.6% (inactive) | 
34 | Cc1cc(OCC(=O)Nc2ncn[nH]2)c(C)c(C)c1Br | 1.95% (inactive) | 
35 | C(=N/Nc1cc(N2CCOCC2)nc(N2CCOCC2)n1)/c1ccccc1 | -7.28% (inactive) | 
36 | CCOC(=O)C1=NOC(Cn2cc(C(C)=O)c(=O)[nH]c2=O)C1 (stereo not drawn) | 0.727% (inactive) | 
37 | Cc1ccc(-c2ccc(/C=C(\C#N)C(N)=S)o2)c([N+](=O)[O-])c1 |  | 3.98 µM (active)
38 | CCOc1ccc(N(CC)S(=O)(=O)N2CCCC(C(=O)NCc3ccc(SC)cc3)C2)cc1 (stereo not drawn) | -12.8% (inactive) | 
39 | CCCN(CC(=O)Nc1ccc(C(N)=O)cc1)CC(=O)Nc1ccccc1C | -3.27% (inactive) | 
40 | CCn1cc2nc(SCc3ccccc3Cl)n(CCc3ccccc3)c(=O)c2n1 | -12.5% (inactive) | 
41 | Oc1c(C(c2ccccc2Cl)N2CCOCC2)sc2nc(-c3ccco3)nn12 (stereo not drawn) | -12.2% (inactive) | 
42 | CCCn1ccc2c(OCC(=O)NCc3ccc(F)cc3)cccc2c1=O | -9.18% (inactive) | 
43 | COc1ccccc1N=Cc1c(O)c2ccccc2oc1=O | -10.1% (inactive) | 
44 | COC(=O)C1=C(C)N(c2ccc(Br)cc2)C(=O)/C1=C\c1ccco1 | 3.15% (inactive) | 
45 | O=C(/C=C/c1ccccc1)c1ccccc1O | -10.4% (inactive) | 
46 | CC1CN(C(=O)N2CCC(C(=O)NCc3ccco3)CC2)c2cc(Cl)ccc2O1 (stereo not drawn) |  | 31.6 µM (active)
47 | CCOc1cc(C2C(C(=O)Nc3ccc(OC)cc3)=C(C)Nc3nc(SC)nn32)ccc1O (stereo not drawn) | -15.4% (inactive) | 
48 | Cc1ccc(Nc2nc(-c3ccc(O)cc3O)cs2)nc1 |  | 5.01 µM (active)
49 | COc1ccc(C2CC(=O)N(Cc3ccccc3C)c3c2c(C)nn3-c2nc(C)cc(C)n2)c(OC)c1 (stereo not drawn) | 6.85% (inactive) | 
50 | Cc1ccc(CCNC(=O)Cn2c(-c3cccs3)cc3cc(F)ccc32)cc1 | -0.536% (inactive) | 
51 | Cc1ccc(NC(=O)c2ccc(CN3CC(=O)N4CCCCC4C3=O)cc2)c(Cl)c1 (stereo not drawn) | -11.5% (inactive) | 
52 | CCN(CC)c1ccc(/C=N/NC(=O)c2cnccn2)c(O)c1 |  | 5.62 µM (active)

Row | SMILES | activity, negative = inhibition | Potency
53 | CN(C)c1ccc(/C=C/C(=O)c2ccc(O)cc2)cc1[N+](=O)[O-] |  | 4.47 µM (active)
54 | CN1CCN(c2ccc(S(=O)(=O)Nc3ccccc3)cc2[N+](=O)[O-])CC1 | -11.2% (inactive) | 
55 | COc1cccc2sc(NNC(=O)c3nc4ccccc4s3)nc12 |  | 7.94 µM (active)
56 | CCOc1ccc(NC(=O)CCC(=O)N2CC(C)Oc3ccc(C)cc32)cc1 (stereo not drawn) | -0.975% (inactive) | 
57 | Cc1nn(C)c2c1c(C(F)(F)F)cc(=O)n2C(C)C(=O)NCc1ccc(Cl)cc1 (stereo not drawn) | -0.102% (inactive) | 
58 | Clc1ccccc1CSc1nnc(-c2ccco2)c(-c2ccco2)n1 |  | 17.8 µM (active)
59 | COc1ccc(CCNC(=O)CCCn2c(=O)c3ccccc3n(Cc3ccc(F)cc3Cl)c2=O)cc1OC | -15.2% (inactive) | 
60 | Cc1c(Cl)cccc1-c1ccc(CNCCCSc2nnnn2C)o1 | -6.19% (inactive) | 
61 | Cc1ccc(Cl)cc1NC(=O)CSc1nc2ccccc2nc1Cc1ccccc1 | 6.27% (inactive) | 
62 | O=C(Nc1nc2ccccc2s1)c1ccc2c(c1)OCO2 | -0.597% (inactive) | 
63 | c1ccc(CNc2ncnc3[nH]ncc23)cc1 | 3.06% (inactive) | 
64 | COc1ccccc1OCC(=O)Nc1nnc2n1CCS2 | -8.04% (inactive) | 
65 | Cc1ccc(NC(=S)NCCN2CCOCC2)cc1 | -4.08% (inactive) | 
66 | c1ccc(-c2oc3ncnc(N4CCOCC4)c3c2-c2ccccc2)cc1 | -4.32% (inactive) | 
67 | COc1ccccc1CNC(=O)C(=O)NCC(c1cccs1)S(=O)(=O)c1cccs1 (stereo not drawn) | -3.27% (inactive) | 
68 | CC(=O)Nc1cccc(NC(=O)CSc2cn(CC(=O)N3CCCC3)c3ccccc23)c1 | -8.02% (inactive) | 
69 | CCOc1ccc(N=C2NC(=O)S/C2=C\c2ccc(O)cc2)cc1 |  | 3.55 µM (active)
70 | CN(C)/N=C/c1cc(Cl)cc([N+](=O)[O-])c1O |  | 15.8 µM (active)
71 | Clc1ccc(CN2CCN(/N=C/c3cccnc3)CC2)cc1 | -5.56% (inactive) | 
72 | Cc1nn(C(C)C(=O)Nc2ccc(C(C)C)cc2)c(=O)c2c1sc1ccccc12 (stereo not drawn) | 4.79% (inactive) | 
73 | CC1Cc2cc(S(=O)(=O)CCC(=O)NCc3ccc(Cl)cc3)ccc2N1C(=O)C1CC1 (stereo not drawn) | 6.6% (inactive) | 
74 | COc1cc(OC)c(NC(=O)c2nc(-c3ccncc3)no2)cc1Cl | 15.5% (inactive) | 
75 | CN(C)N=Nc1ccc2nc[nH]c2c1 |  | 4.47 µM (active)
76 | COCCN(CCOC)C(=S)Nc1ccccc1Cl | 1.33% (inactive) | 
77 | NS(=O)(=O)c1ccc(NC(=S)NC(=O)c2cccc(Br)c2)cc1 | -1.11% (inactive) | 
78 | CCn1cc(C(=O)N2CCN(c3cc(C)ccc3C)CC2)c(=O)c2cc(S(=O)(=O)N(C)C3CCCCC3)ccc21 | -17% (inactive) | 

Row | SMILES | activity, negative = inhibition | Potency
79 | CC1CCN(c2ccc([N+](=O)[O-])cc2C(N)=O)CC1 | -10.4% (inactive) | 
80 | COc1cc(NC(=O)CSc2nc3nc(C)c(Cc4ccc(C)cc4)c(C)n3n2)cc(OC)c1OC | 4.12% (inactive) | 
81 | COc1ccccc1CNS(=O)(=O)c1cc(Br)cc2c1N(C(C)=O)C(C)C2 (stereo not drawn) | -3.82% (inactive) | 
82 | C/C(=N/Nc1nc(-c2ccccc2)c(CC(=O)O)s1)c1ccccc1 |  | 12.6 µM (active)
83 | Cc1oc2c(c1C(=O)N1CCOCC1)C(=O)c1ccccc1C2=O | -6.24% (inactive) | 
84 | CCOC(=O)Cc1csc(NC(=O)Nc2ccccc2)n1 | -8.19% (inactive) | 
85 | CCC(=O)N1N=C(c2ccc(OC)cc2)CC1c1cn(-c2ccccc2)nc1-c1cccs1 (stereo not drawn) | -7.19% (inactive) | 
86 | CC(CNC(=O)c1nnc(Cc2cccc(F)c2)o1)c1ccccc1 (stereo not drawn) | 6.43% (inactive) | 
87 | CCN(CC)c1ccc(NC(=O)CN2CCN(CC(=O)Nc3ccc(Cl)cc3)CC2)cc1 | -12.7% (inactive) | 
88 | Cc1ccc(NC(=O)CN2CCC(C(N)=O)CC2)cc1[N+](=O)[O-] | 1.4% (inactive) | 
89 | Cc1c(C)n(Cc2ccc(Cl)cc2)c2ccc(C(=O)NCCc3ccc(S(N)(=O)=O)cc3)cc12 | -2.45% (inactive) | 
90 | Nc1c(C(=O)c2cccs2)sc2nsc(SCCN3CCCCC3)c12 |  | 4.47 µM (active)
91 | O=[N+]([O-])c1ccccc1Nc1ccc(O)cc1 |  | 22.4 µM (active)
92 | COc1ccc(-c2csc(NC(=O)c3ccc(N4C(=O)CCC4=O)cc3)n2)cc1OC | -10.6% (inactive) | 
93 | COC(=O)CCNc1ccc2c(c1)OCCO2 | -10.3% (inactive) | 
94 | COc1ccc(S(=O)(=O)c2c(Nc3ccc(C)cc3)sc(C(=O)c3ccc(C)cc3)c2N)cc1 | -1.21% (inactive) | 
95 | CN=C1C=C/C(=N/N=c2\ccn(O)cc2C)C=C1C |  | 6.31 µM (active)
96 | COc1ccc(CNC(=O)C(C)n2nc(C)c3c(C)n(-c4ccccc4)nc3c2=O)c(OC)c1 (stereo not drawn) | 13.1% (inactive) | 
97 | Cc1c(NC(=O)/C=C/C(=O)O)cccc1[N+](=O)[O-] | -6.29% (inactive) | 
98 | Cc1cc(C)cc(NS(=O)(=O)c2cc3c(cc2C)NC(=O)CO3)c1 | -8.97% (inactive) | 
99 | N#C/C(=C/c1ccc(N2CCCCC2)o1)C(=O)NCCc1c[nH]c2ccccc12 |  | 4.47 µM (active)
100 | COc1cc(Cl)c(C)cc1Nc1nnc(-n2nc(C)cc2C)c2ccccc12 | -5.87% (inactive) | 
101 | Oc1ccc(N=Nc2nccs2)c(O)c1 |  | 3.55 µM (active)
102 | COc1ccc(OC)c(-c2noc(N3CCN(c4cc(Cl)ccc4C)CC3)n2)c1 | -10.1% (inactive) | 
103 | Cc1noc(C)c1/C=N/Nc1ccc2ccccc2n1 | -14.4% (inactive) | 
